D2 antagonist – antagonizes the human D2 dopamine receptor. HEK293 TREx D2 cells, calcium flux, dopamine EC80. inhibition, % at 10 µM. hit rate 2% among 340,000. AID 485344; in the data active = inhibition above about 30%; inactive = below that, where a call was filed; note: 0% is about no effect
Target sequence (P14416 whole entry, looked up): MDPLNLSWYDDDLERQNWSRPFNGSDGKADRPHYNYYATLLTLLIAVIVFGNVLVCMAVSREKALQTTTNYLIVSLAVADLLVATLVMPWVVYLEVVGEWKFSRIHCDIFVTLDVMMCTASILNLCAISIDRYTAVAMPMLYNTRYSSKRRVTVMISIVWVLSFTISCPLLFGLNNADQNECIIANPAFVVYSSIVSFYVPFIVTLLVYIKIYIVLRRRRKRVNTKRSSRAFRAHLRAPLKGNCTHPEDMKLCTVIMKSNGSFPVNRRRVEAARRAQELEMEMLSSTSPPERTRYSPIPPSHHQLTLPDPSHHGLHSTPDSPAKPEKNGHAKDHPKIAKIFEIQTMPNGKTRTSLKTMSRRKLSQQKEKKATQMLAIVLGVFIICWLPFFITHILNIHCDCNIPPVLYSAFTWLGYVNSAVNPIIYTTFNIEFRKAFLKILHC
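Read-out: kinetic calcium fluorescence (1 cycle/s) in inducible HEK293 T-REx D2 cells after an EC80 dopamine addition that followed 180 s compound preincubation. Loss of the dopamine response indicates antagonism.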
D2 ag-1 – human D2 receptor agonism in beta-arrestin assay; P14416; activation, % (test concentration not listed); DiscoveRx PathHunter D2 beta-arrestin, luminescence, 90 min; 100% = 57 uM dopamine signal; hit rate 0.084% among 360,000; in the data active = activation above about 40%
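DiscoveRx PathHunter D2 beta-arrestin cells (2,100/well) attached overnight, then compound-stimulated 90 min at 37 C in HBSS/10 mM HEPES/0.1% Tween-20 buffer; beta-galactosidase complementation read by luminescence after 1 h at ambient temperature. Dopamine 57 uM final (EC100) as control.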
D2 PAM-1 – positive allosteric modulators of human D2 dopamine receptor | hit rate 0.23% among 360,000 | AID 624464 | DiscoveRx D2 beta-arrestin cells, luminescence, 90 min; 100% = 57 uM dopamine signal | P14416 | potentiation, % (concentration not given with the values); in the data active = potentiation above about 50%
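D2 cells co-treated with compound plus 50 nM dopamine (EC20) for 90 min at 37 deg C to detect potentiation. Beta-arrestin recruitment was read as enzyme-fragment luminescence after 1 h at ambient temperature. Full response was set by 57 uM dopamine.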
D2 PAM-2 – positive allosteric modulators of human D2 dopamine receptor; AID 485347; HEK293 T-REx D2, calcium flux, EC20 dopamine potentiation; potentiation, % at 10 µM; hit rate 0.34% among 340,000;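 active = potentiation over 3 SD above the plate norm, cut at about 30% in these data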; note: 0% is about no effect
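Cells plated with tetracycline inducer and held overnight at 30 C; calcium dye loaded 30–90 min at room temperature; baseline taken, compound added and read 180 s; EC20 dopamine then added and read 180 s.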
D2 ag-2 – agonists of human D2 dopamine receptor; AID 485358; activation, % at 2 µM; HEK293 T-REx D2 cells, calcium flux agonist mode; hit rate 0.53% among 340,000;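 active = activation over 3 SD above normal in the single-dose calcium agonist read, cut at about 30% in these data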; note: 0% is about no effect
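Tetracycline-induced HEK293 T-REx cells with force-coupled D2 receptor, plated overnight at 30 C, loaded with no-wash calcium dye. After a 10 s baseline, compound was pin-added and calcium flux read kinetically for 180 s; calcium rises flagged agonists.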
Active calls of the source: *; ? = inconclusive; . = not tested or not shown. A selection: hits, their analogues and other compounds. The true share with any hit is near 2.4%.

SMILES	D2 antagonist	D2 ag-1	D2 PAM-1	D2 PAM-2	D2 ag-2
Cc1[nH]c(=O)[nH]c(=O)c1S(=O)(=O)Nc1ccc(Oc2ccccc2)cc1	-8	-2	3	6	0
COC(=O)C1=C(C(=O)OC)[C@@H]2N(C)c3ccc(OC)cc3[C@@]23C[C@@H](C(=O)OC)N(S(=O)(=O)c2ccc([N+](=O)[O-])cc2)C3=N1	5	?	3	-7	1
CN1CCC(N(C)C(=O)COc2ccccc2Cl)CC1	31*	-2	-3	-15	2
Cc1c(CN2CCCC(C(=O)Nc3cccc(-n4cccn4)c3)C2)cnn1C (configuration not stated)	47*	-3	-19	-17	-3
CCN(CC)S(=O)(=O)c1cc(NC(=O)C(C)N2CCN(c3ccccn3)CC2)ccc1C (configuration not stated)	15	4	5	-21	35*
CCc1ccc(-c2nc(CS(=O)CC(=O)NCCCN3CCC(C)CC3)c(C)o2)cc1 (configuration not stated)	30*	-7	-24	-9	0
COc1cccc(C2C(C(=O)Nc3cccnc3)=C(C)Nc3nc(SCc4ccccc4)nn32)c1 (configuration not stated)	.	.	.	.	0
COC(=O)Nc1nc2c(C)cccc2s1	38*	-2	-14	-6	0
CCC(O)(CCN1CCCCC1)c1ccccc1 (configuration not stated)	-4	-3	-14	-2	0
Cc1ccc(C#N)c(SCCN2CCCCC2)n1	34*	-2	-21	-10	0
Cc1nc(-n2nnc3ccccc32)c2c3c(sc2n1)CCCC3	-15	-1	-4	-6	-1
COc1ccc(CCN=CC2=C(O)CC(C)(C)CC2=O)cc1	31*	-2	9	3	0
CC(=O)N1c2ccc(S(=O)(=O)N(C)CC(=O)N(Cc3ccccc3)C(C)C)cc2CC1C (configuration not stated)	.	.	.	2	-1
CCOc1cc2c(cc1/C=C/c1noc(C)c1[N+](=O)[O-])OC(C)C2 (configuration not stated)	14	-6	-6	3	64*
Cn1c(N)c(C(=O)CSc2nnc(-c3ccccc3F)n2C2CC2)c(=O)n(C)c1=O	1	3	6	1	2
O=C(Nc1ncccn1)c1cc([N+](=O)[O-])cc([N+](=O)[O-])c1	-8	5	54*	-3	1
O=C(Nc1cccc2c1CCCC2)c1cc([N+](=O)[O-])cc([N+](=O)[O-])c1	6	9	62*	-5	-3
Cc1ccccc1C(=O)N1CCC(C(=O)N2CCN(Cc3ccc4c(c3)OCO4)CC2)CC1	.	1	0	.	.
COc1ccc(-c2nnc(SCC(=O)NNC(=O)c3ccc(C)cc3)o2)cc1	5	0	6	-1	0
COc1ccccc1-c1c(C)[nH]n2c(=O)c(Cc3ccccc3)c(C)nc12	54*	0	-17	-22	0
O=C(CNCc1cccs1)NC12CC3CC(CC(C3)C1)C2	6	14	9	-15	30
Cc1ccc(F)cc1NC(=O)Cn1c(=O)nc(-c2ccccc2F)c2cc(Cl)ccc21	.	.	.	.	-3
Brc1ccccc1OCCCCCN1CCOCC1	36*	1	-25	-15	0
O=C(Nc1ccc2nn(-c3ccc(F)cc3)nc2c1)c1cccc2c(Cl)cccc12	.	.	.	7	-1
CCOc1ccc(C(=O)NCCC2=CCCCC2)cc1OCC	38*	2	-23	-30	-1
SMILES	D2 antagonist	D2 ag-1	D2 PAM-1	D2 PAM-2	D2 ag-2
CCOc1ccc(NC(=O)CC2C(=O)N(c3cccc(C)c3)C(=O)N2CCC2=CCCCC2)cc1 (configuration not stated)	.	.	.	-19	0
CC1=C(CCN2CCN(C3CCCC3)C(CCO)C2)C(C)(C)CCC1 (configuration not stated)	-20	-1	-14	-29	-1
CCOc1ccc(C(N)=O)cc1OC	13	-3	-23	58*	1
CCOC(=O)CN1C(=O)C(Sc2n[nH]c(-c3ccc(C)cc3)n2)CCc2ccccc21 (configuration not stated)	61*	-4	-27	-21	0
Cc1ccc(CCNC(=O)c2cccc(Nc3nc4ccccc4nc3-n3nc(C)cc3C)c2)cc1	.	.	.	5	1
CCC(=O)OCc1cnc(C)c2oc(=O)c(C(=O)Nc3ccc(CC)cc3)cc12	.	.	.	.	-1
CC(=O)Nc1ccc(S(=O)(=O)N2CCN(Cc3csc(C)n3)CC2)cc1	-7	-5	53*	9	0
Cc1cccc(C(=O)N2CCNC(=O)C2CC(=O)Nc2ccc(F)cc2)c1 (configuration not stated)	.	.	.	2	.
COc1ccc(-c2nn(CC(=O)NCc3ccccc3)c3c2cnc2ccc(F)cc23)cc1	.	.	.	21	0
COc1ccc(OC)c(NC(=O)C2=C(C)C(=O)OC23CCCCCC3)c1	.	.	.	4	0
CN1C(=O)/C(=C\c2ccc(N(C)C)cc2)OC1=S	47*	-1	-4	-20	86*
N#CC1=C(N)Oc2n[nH]c(-c3cccnc3)c2C1c1ccc([N+](=O)[O-])o1 (configuration not stated)	8	9	55*	6	1
COc1cc(OC)c2c(-c3ccccc3)cc(=O)oc2c1C(CC(=O)N1CCOCC1)c1ccc(N(C)C)cc1 (configuration not stated)	31*	1	-15	-3	-1
Cc1cc(C(=O)NC2CCCCC2)c2cc(F)ccc2n1	31*	2	26	-1	1
N/C(Cc1ccc([N+](=O)[O-])cc1)=N\OC(=O)Cc1ccccc1	11	15	-1	9	-1
CCc1ccc(-n2c(=O)c3sc4ccccc4c3n(CC(=O)N(CC)Cc3ccccc3)c2=O)cc1	.	.	.	-9	0
COc1ccc(NC(=O)Cn2c(=O)n(Cc3ccco3)c(=O)c3oc4ccccc4c32)cc1Cl	.	.	.	3	0
CCc1ccccc1NS(=O)(=O)c1ccc2c(c1)CC(=O)N2	.	.	.	-15	1
O=c1[nH]c(Nc2ccc3c(c2)OCCO3)nnc1Cc1ccc(Cl)cc1	33*	-1	-4	2	0
CC1Oc2ccccc2N(CC(=O)NC2CC2)C1=O (configuration not stated)	33*	3	-4	.	1
C=CCNc1nc(NCCN2CCOCC2)nc(N2CCOCC2)n1	0	0	-16	14	0
